Structures are written as SMILES. Among all 68,000 compounds or so, about 2,700 (4%) showed an effect of 50% or more. The sample holds strong results, similar compounds and a random draw of the others, so the mix is not that of the screen.

The values below come from ChEMBL document CHEMBL4513216, “Probing the Open Global Health Chemical Diversity Library for Multistage-Active Starting Points for Next-Generation Antimalarials” (ACS Infect Dis, 2020).

The experiment relates to Plasmodium berghei. As to the kind of experiment: Screen against P. berghei liver stage (PbLuc), transformed with Luciferase, at 2uM. It counts as functional, HepG2. Particulars: tested at 2 uM.
In the case of `COc1cc(N2C[C@@H]3COC[C@]3(COc3cccnc3)C2)ncn1`, the INHIBITION was -38.72%.

`O=C1CN(C(=O)C2CCCCC2)CC(O)CN1Cc1ccc(Cl)cc1` (stereo not drawn): the INHIBITION was 43.15%. `Cc1noc2nc(C3CC3)c(Cl)c(C(=O)O)c12`: the INHIBITION is on record as -7.81%.

Turning to `O=C(Cc1cccc(F)c1)NCCNCC1CNc2ccnn2C1` (stereo not drawn), the INHIBITION is recorded as -7.45%.

Regarding `Cc1oc(C(=O)O)cc1S(=O)(=O)Nc1cccc(-c2nccs2)c1`, the INHIBITION was 15.39%. Take `CNC(=O)CCc1cc(C)nc(C2CCN(c3ccccc3)CC2)c1`: the INHIBITION came to -107.54%. Take `COCc1cc(N(CC(F)F)C2CC2)n2ncnc2n1`: the INHIBITION is reported as 3.59%. As for `Cc1cccc(CN2CCCC23CCNC3)n1` (stereo not drawn), the INHIBITION was determined as 63.89%. With `CC(C)N1CCO[C@H]2CN(C(=O)c3ccsc3)C[C@H]21`, the INHIBITION was determined as 65.32%.

For the compound `O=C(NCC1CCC2(CCNCC2)O1)C1CC1` (stereo not drawn), the INHIBITION was determined as 24.36%. As to `Cc1cc(CN(C)C(=O)NC2CCN(Cc3ccccn3)CC2)no1`, the INHIBITION was determined as -7.82%. On to `CC(=O)N1CCCCCC1C1CCN(Cc2nnc(C(C)(C)C)o2)CC1` (stereo not drawn), for which the INHIBITION is recorded as 30.82%.

For `O=C(c1ccc(F)cc1)N1CCC2(CCN(Cc3ccccn3)C2=O)C1` (stereo not drawn), the INHIBITION was 11.6%. Take `O=C1CSC(c2ccncc2)c2c[nH]nc2N1` (stereo not drawn): the INHIBITION is 76.13%. Turning to `CC(=O)N1CCCN(C(=O)c2cnn(-c3ccccc3Cl)c2)CC1`, the INHIBITION came out at 82.5%. As to `CN(C)CCn1c([C@@H]2CCCO2)cc2cccnc21`, the INHIBITION was 47.82%.

Regarding `CCOc1cc(C)nc(N2CCN(C(=O)c3csnn3)CC2)n1`, the INHIBITION is -14.16%. For `CN1CCN(C2COC3(CCN(Cc4ccsc4)CC3)C2)CC1` (stereo not drawn), the INHIBITION turned out to be -0.38%. Regarding `CCc1ccc(NC(=O)N2C[C@@H]3C[C@H](C(=O)NC4CCC4)[C@H](C2)O3)cc1`, the INHIBITION is reported as 25.08%.

For `CC(C)COCCC(=O)Nc1cccnc1-n1cncn1`, the INHIBITION is on record as 22.88%.

With `CCOCCN1CCN(Cc2nnc(C3CC3)o2)CC1`, the INHIBITION was 51.7%. With `CN(CCOCC1CC1)C(=O)Nc1ccc([S+](C)[O-])cc1` (stereo not drawn) the figure was -88.39%. As for `CCN(CC)CC1CCN(C(=O)CCn2cccn2)CC1`, the INHIBITION is listed as -13.06%. Turning to `CN(C)C(=O)c1cnc2n1CCN(Cc1ccccc1)C2`, the INHIBITION is recorded as -26.24%. `O=C1COC2(CCN(CC3CC3)CC2)CN1c1cncnc1`: the INHIBITION worked out at -59.44%. Turning to `Cc1noc(C)c1CN1C(=O)[C@@H]2CC[C@H]1CN(Cc1cccnc1N)C2`, the INHIBITION is on record as 31.38%. With `O=C(Nc1ccc2c(ccn2CCN2CCOCC2)c1)c1ccccn1` the figure was 13.72%. For the compound `CCN(CC1CCOC1)C(=O)NCc1nnc2n1CCCCC2` (stereo not drawn), the INHIBITION worked out at 7.24%. For the compound `O=C(c1ccccc1)N1C[C@H]2CC[C@@H](C1)N(S(=O)(=O)c1cccnc1)C2`, the INHIBITION is -23.58%. `Cc1cc2ccccc2n1CCC(=O)NCCS(C)(=O)=O`: the INHIBITION is on record as -67.22%. For `Cc1ncsc1CCC(=O)NC1CCN(c2ccc(Cl)nn2)CC1`, the INHIBITION is 2.04%.

On to `Cc1cnc(N2CCC3(CCN(CC4CCCC4)C3=O)CC2)nc1`, for which the INHIBITION is 45.28%. Regarding `c1ccc(C2CCCN2Cc2nc(-c3cnccn3)no2)nc1` (stereo not drawn), the INHIBITION was -5.19%. As for `Cc1nc2n(n1)CC(NCC(=O)NCC1(c3ccccc3)CC1)CC2` (stereo not drawn), the INHIBITION turned out to be 58.69%. As for `CC(C)(C)C(=O)N1CCC(n2cc(C3(O)CCCC3)nn2)CC1`, the figure is -21.47%; as for `CCc1nc(-c2ccc(NC(=O)N3CCCC3)cc2)no1`, -75.24%.

Take `O=C(N[C@H]1CN2CCC1CC2)c1cc(Cn2cnc3ccccc32)[nH]n1`: the INHIBITION was 48.93%. As to `COCCC(C)NS(=O)(=O)c1ccc(C)c(N(C)C)c1` (stereo not drawn), the INHIBITION is 52.6%.

For the compound `O=C(CCn1cccc1)NCc1ccc(CN2CCCCCC2)o1`, the INHIBITION was 56.24%. In the case of `COCC(=O)N1CCC(c2csc(NC(C)=O)n2)CC1`, the INHIBITION was -2.2%. For `Cc1noc(CN(CCO)Cc2cc(Br)ccc2F)n1`, the INHIBITION worked out at -18.92%.

Consider `Cc1cc(C)c(C(=O)N2CCCC(C(=O)CCc3ccccc3)C2)cn1` (stereo not drawn), for which the INHIBITION is 0.73%. Turning to `Cc1nc(CN2CCC(c3nc4cc(Cl)ccc4o3)CC2)oc1C`, the INHIBITION was 29.16%. With `CCc1ccc(C2CC(=O)Nc3c2c(=O)n(C)c2ncnn32)cc1` (stereo not drawn) the figure was 56.21%. As for `O=C(c1ccco1)N1CCC2(CCC(=O)N2Cc2cccc(F)c2)CC1`, the figure is 33.16%.

With `CC(C)(C)Cc1nnc(NCc2cccc(C#N)c2)o1`, the INHIBITION is 31.51%. Turning to `Cc1nc(CCNC(Cc2ccncc2)C(F)(F)F)cs1` (stereo not drawn), the INHIBITION was -2.89%. For the compound `OCCn1nccc1C1CCN(CCOc2ccccc2F)CC1`, the INHIBITION worked out at 17.31%.

Take `Cc1cccc(-c2nccnc2C2CCN(C)CC2)c1C`: the INHIBITION was -25.17%. Turning to `Cn1cc(CN2CCOC[C@H]2c2nc(C(C)(C)C)co2)c2ccccc21`, the INHIBITION is given as 50.17%. Take `Cc1nc(N)ncc1C(=O)N1CCCC1(C)C(=O)N(C)C` (stereo not drawn): the INHIBITION came to 50.17%. As for `Cc1c(CN2CC[C@@H](N3CCC(O)CC3)[C@H](O)C2)[nH]c2ccc(F)cc12`, the INHIBITION amounted to 51.43%.

Regarding `CSCCC(=O)N1CCCN(c2ccccc2C)CC1`, the INHIBITION was 0.31%.
